From PubChem BioAssay come the findings set out here.

Experiment [1] relates to Wnt5a (protein binding on small-molecule microarray). In words: Wnt5a binders on small-molecule microarray, primary screen, biophysical, 635/667 nm fluorescence (AID 1142).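 Also: fluorescence read at 667 nm with signal to noise per printed feature.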 Particulars: 635 nm fluorescence, higher = more signal.
Experiment [2] in a line: cell viability in Huh7 cells, primary screen, cytotoxicity control for HCV replication inhibitor project, CellTiter-Glo luminescence, basal, 48 h (AID 1143).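 Also: Huh7 hepatoma cells carrying a hepatitis C replication reporter with no stimulus; test concentration not given here.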 Particulars: Huh7 HCV replicon, higher = more signal, called active from +8 up or from −8 down.
Experiment [3] is described as follows: P. aeruginosa biofilm formation inhibitors, primary screen, PAO1 strain, BacTiter-Glo luminescence, LB-PBS (AID 1144). Particulars: 12 h, higher = more signal.
Experiment [4] is described as follows: CREB reporter modulators without forskolin, primary screen, cell-based, PC12, CRE-LacZ reporter, unstimulated (AID 1145). The conditions noted are these: no forskolin, luminescence, 4.5 h, higher = more signal, called active from +8 up or from −8 down.
A short description of experiment [5]: CREB reporter modulators under forskolin, primary screen, cell-based, PC12, CRE-LacZ reporter, forskolin-stimulated (AID 1146).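 Also: PC12 cells with 6xCRE LacZ reporter stimulated by forskolin 10 µM; beta-galactosidase reporter signal reflecting CREB driven transcription.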 The conditions noted are these: luminescence, 4.5 h, higher = more signal, called active from +8 up or from −8 down.
The target in experiment [6] is Streptavidin (Streptomyces avidinii) (UniProt P22629). In words: streptavidin binders on small-molecule microarray, primary screen, artefact control for SMM compound annotation, biophysical, 635/667 nm fluorescence (AID 1147).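 Also: signal reflects streptavidin binding to arrayed compounds as a control protein.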 Particulars: streptavidin binding, higher = more signal.
The nature of experiment [7]: small-molecule binders of probe aInhba, primary screen, biochemical, small-molecule microarray, 635/667 nm fluorescence (AID 1148).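 Also: score merges 667nm spot fluorescence with signal-to-noise for antibody binding to printed compounds.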 Particulars: higher = more signal.
In experiment [8] the target is Torsin-1A (Homo sapiens) (UniProt O14656). In words: torsin A binders from cell lysate, primary screen, small-molecule microarray, wild-type, 635/667 nm (AID 1149). Particulars: COS7 hTOR1A-WT lysate, 635 nm fluorescence, higher = more signal.
Experiment [9] shares this target. In words: small-molecule binders of mutant TOR1A in lysate, primary screen, cell lysate, small-molecule microarray, COS7 lysate, 635/667 nm fluorescence (AID 1150).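 Also: score pools 667 nm emission and signal to noise measuring lysate protein binding.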 Particulars: COS7 hTOR1A mutant lysate, 635 nm fluorescence, higher = more signal.
Experiment [10] has as its system Sonic hedgehog protein (Shh). As to the kind of experiment: small-molecule binders of Shh protein, primary screen, biochemical, small-molecule microarray, 635/667 nm fluorescence (AID 1151).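 Also: Shh protein binding to compounds spotted on small-molecule microarray slides; score combines spot fluorescence intensity with signal-to-noise across triplicate slides.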 Particulars: small-molecule microarray binding, 635 nm fluorescence; higher = more signal.
The nature of experiment [11]: E. coli DRC41 culture turbidity changes, primary screen, E. coli filamentation inducer project, strain DRC41, OD650, 48 h (AID 1152).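 Also: E. coli MC1000 strain DRC41 lacking acrAB efflux pump and sulA.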 Particulars: E. coli DRC41 (acrAB sulA), higher = more signal, called active from +8 up or from −8 down.
Experiment [12] can be described thus: small-molecule binders of probe aLefty1, primary screen, biochemical, small-molecule microarray, 635/667 nm fluorescence (AID 1153).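 Also: score merges spot fluorescence with signal-to-noise ratio from the scanned slide images.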 Particulars: higher = more signal.
The nature of experiment [13]: PSAC antagonists in infected red cells, primary screen, cell-based, P. falciparum Indochina, OD700, 1 h (AID 1154). The conditions noted are these: P. falciparum Indochina infected RBC osmotic lysis, higher = more signal, called active from +8 up or from −8 down.
The nature of experiment [14]: PSAC antagonists in infected red cells, primary screen, cell-based, P. falciparum Indochina, OD700, 2 h (AID 1155).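 Also: lysis reports solute entry through the parasite surface anion channel PSAC; channel blockers reduce lysis of infected cells.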 Particulars: P. falciparum Indochina infected erythrocytes, osmotic lysis OD700; higher = more signal, called active from +8 up or from −8 down.
Experiment [15] can be described thus: osmotic lysis modulators in infected erythrocytes, primary screen, PSAC antagonist project, cell-based, P. falciparum Indochina, OD700, 3 h (AID 1156). The conditions noted are these: higher = more signal, called active from +8 up or from −8 down.
Experiment [16] in a line: PSAC antagonists in infected red cells, primary screen, cell-based, P. falciparum Indochina, OD700, 18 h (AID 1157). The conditions noted are these: P. falciparum Indochina infected erythrocytes, osmotic lysis OD700, 18 h; higher = more signal, called active from +8 up or from −8 down.
The nature of experiment [17]: modulators of S6 phosphorylation in cells, primary screen, cell-based, A549, cytoblot, luminescence, serum-stimulated (AID 1158).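 Also: serum-stimulated A549 lung adenocarcinoma cells; signal is phosphorylated S6 detected by cytoblot immunostaining with HRP secondary.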 Particulars: A549 phospho-S6 cytoblot, 5 h, higher = more signal.
Experiment [18] has as its target NADPH oxidase 2 (Homo sapiens) (UniProt P04839). In words: NOX2-dependent H2O2 signal modulators, primary screen, NOX inhibitor project, cell-based, HEK293-NOX2, PMA-stimulated, Amplex Red fluorescence (AID 1159). Also: test concentration not given here. Particulars: 45 min, higher = more signal, called active from +8 up or from −8 down.
Experiment [19] addresses NADPH oxidase 4 (Homo sapiens) (UniProt Q9NPH5). In words: NOX4-dependent H2O2 signal modulators, primary screen, NOX inhibitor project, cell-based, HEK293-NOX4, tetracycline-induced, Amplex Red fluorescence (AID 1160). Particulars: 45 min, higher = more signal, called active from +8 up or from −8 down.
Experiment [20] concerns the target NADPH oxidase 5 (Homo sapiens) (UniProt Q96PH1). As to the kind of experiment: NOX5-dependent H2O2 signal modulators, primary screen, NOX inhibitor project, cell-based, HEK293-NOX5, Amplex Red fluorescence (AID 1161). Particulars: HEK293-NOX5, ionomycin, 45 min, higher = more signal.

SMILES strings stand for the structures. The source made the active and inactive calls. Unless noted, no rule for the calls is given here.

Sequence of NADPH oxidase 2 (Homo sapiens) (P04839 whole entry, looked up): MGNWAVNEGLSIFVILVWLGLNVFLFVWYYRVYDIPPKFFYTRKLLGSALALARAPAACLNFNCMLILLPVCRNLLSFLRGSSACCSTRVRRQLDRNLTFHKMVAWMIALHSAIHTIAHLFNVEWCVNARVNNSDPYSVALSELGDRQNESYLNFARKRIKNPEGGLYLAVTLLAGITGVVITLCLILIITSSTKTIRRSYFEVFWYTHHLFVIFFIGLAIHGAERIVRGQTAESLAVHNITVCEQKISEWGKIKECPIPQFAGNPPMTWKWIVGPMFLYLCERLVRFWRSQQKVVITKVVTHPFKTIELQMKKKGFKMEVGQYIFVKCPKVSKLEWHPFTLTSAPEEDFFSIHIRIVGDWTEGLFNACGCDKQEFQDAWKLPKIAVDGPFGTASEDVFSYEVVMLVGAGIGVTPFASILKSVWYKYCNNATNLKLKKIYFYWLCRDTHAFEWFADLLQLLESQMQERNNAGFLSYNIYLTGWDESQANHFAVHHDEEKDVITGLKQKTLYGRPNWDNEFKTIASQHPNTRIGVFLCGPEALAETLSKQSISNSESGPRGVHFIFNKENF
Sequence of NADPH oxidase 4 (Homo sapiens) (Q9NPH5 whole entry, looked up): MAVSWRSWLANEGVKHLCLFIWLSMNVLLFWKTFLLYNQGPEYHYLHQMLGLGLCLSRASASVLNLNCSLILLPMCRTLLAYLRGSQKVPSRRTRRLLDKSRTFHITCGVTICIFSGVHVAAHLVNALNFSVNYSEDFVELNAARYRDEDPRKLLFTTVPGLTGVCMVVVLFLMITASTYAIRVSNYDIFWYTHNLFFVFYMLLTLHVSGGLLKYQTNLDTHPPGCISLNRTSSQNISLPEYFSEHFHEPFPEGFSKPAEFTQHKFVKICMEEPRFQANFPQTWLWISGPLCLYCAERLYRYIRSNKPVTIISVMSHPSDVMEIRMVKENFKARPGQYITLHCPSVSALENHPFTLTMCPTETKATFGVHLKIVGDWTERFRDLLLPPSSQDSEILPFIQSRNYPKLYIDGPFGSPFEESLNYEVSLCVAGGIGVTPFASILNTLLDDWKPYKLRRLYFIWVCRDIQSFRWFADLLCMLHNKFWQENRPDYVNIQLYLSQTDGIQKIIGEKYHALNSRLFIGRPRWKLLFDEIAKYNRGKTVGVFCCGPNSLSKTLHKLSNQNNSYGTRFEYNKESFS
Sequence of NADPH oxidase 5 (Homo sapiens) (Q96PH1 whole entry, looked up): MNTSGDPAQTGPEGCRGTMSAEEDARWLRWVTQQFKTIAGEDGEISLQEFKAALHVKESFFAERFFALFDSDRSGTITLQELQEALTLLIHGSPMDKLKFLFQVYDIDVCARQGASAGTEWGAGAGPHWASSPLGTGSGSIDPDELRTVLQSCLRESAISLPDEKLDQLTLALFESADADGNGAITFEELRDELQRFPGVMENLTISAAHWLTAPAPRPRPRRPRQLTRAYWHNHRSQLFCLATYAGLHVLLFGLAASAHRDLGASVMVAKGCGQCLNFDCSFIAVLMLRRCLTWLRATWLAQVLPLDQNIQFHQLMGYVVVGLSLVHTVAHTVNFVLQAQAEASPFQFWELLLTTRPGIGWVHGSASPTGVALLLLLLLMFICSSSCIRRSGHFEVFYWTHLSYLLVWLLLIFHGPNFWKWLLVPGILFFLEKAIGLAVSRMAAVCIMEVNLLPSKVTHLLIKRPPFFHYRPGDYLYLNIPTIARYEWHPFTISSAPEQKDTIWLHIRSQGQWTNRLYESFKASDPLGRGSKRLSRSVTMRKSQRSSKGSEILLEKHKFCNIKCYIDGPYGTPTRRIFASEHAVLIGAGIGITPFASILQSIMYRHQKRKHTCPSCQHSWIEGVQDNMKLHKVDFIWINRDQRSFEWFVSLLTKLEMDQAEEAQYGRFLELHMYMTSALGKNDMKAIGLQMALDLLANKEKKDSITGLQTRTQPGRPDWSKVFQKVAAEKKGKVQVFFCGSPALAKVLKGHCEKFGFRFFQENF
Sequence of Torsin-1A (Homo sapiens) (O14656 whole entry, looked up): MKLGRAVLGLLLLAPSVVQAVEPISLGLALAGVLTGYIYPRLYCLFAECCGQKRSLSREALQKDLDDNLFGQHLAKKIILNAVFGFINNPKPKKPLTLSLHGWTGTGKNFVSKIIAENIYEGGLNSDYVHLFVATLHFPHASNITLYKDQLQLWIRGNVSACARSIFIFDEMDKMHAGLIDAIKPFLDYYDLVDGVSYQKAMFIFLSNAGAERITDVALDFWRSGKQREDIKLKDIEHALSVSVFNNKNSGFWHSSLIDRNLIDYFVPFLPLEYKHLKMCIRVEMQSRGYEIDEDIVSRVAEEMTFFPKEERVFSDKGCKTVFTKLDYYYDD
Sequence of Streptavidin (Streptomyces avidinii) (P22629 whole entry, looked up): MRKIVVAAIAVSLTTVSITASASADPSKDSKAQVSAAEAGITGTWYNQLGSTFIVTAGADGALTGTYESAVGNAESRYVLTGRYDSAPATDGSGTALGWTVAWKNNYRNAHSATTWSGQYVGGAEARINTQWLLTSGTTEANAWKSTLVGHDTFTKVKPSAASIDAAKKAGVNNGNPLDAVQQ

Consider `CO[C@H]1C[C@@H]2C[C@H](O)CC(CC(=O)O[C@@H](C=CCC(C)C)C[C@@H]3CC[C@H](C)[C@@H](C1)O3)O2`, for which the composite z-score in [1] is 0.318; in experiment [6] it was 0.645; in experiment [7], -0.0494; with Torsin-1A (Homo sapiens) [8], 0.778; with Torsin-1A (Homo sapiens) [9], 0.183; in experiment [10], 1.02. Further, the composite z-score in experiment [12] is -0.104. Also, the z-score in [2] is -0.454 (inactive); in [3], 0.883 (inactive); in [4], 2.64 (inactive); in [5] it was 0.405 (inactive); in experiment [11], -0.55 (inactive); in experiment [13], 0.818 (inactive). Also, the z-score in experiment [14] was 0.41 (inactive); in [15], 0.773 (inactive); in experiment [16], -0.0957 (inactive); in experiment [17] it was -0.254; in [18] it was -1.17 (inactive); in experiment [19], 0.226 (inactive). Also, in [20], the z-score is 1.2.
As for `COC(=O)[C@H](C)NC(=O)CCC1CC(OC(=O)NCc2ccc3c(c2)OCO3)CC2(CCCC(COC(=O)NCCCN3CCCC3=O)O2)O1` (stereo not given in full), the composite z-score in experiment [1] was 0.151; in experiment [6] it was 0.53; in experiment [7], 0.111; with Torsin-1A (Homo sapiens) [8] it was 0.447; with Torsin-1A (Homo sapiens) [9] it was 0.323; in experiment [10], 0.78. In addition, in experiment [12], the composite z-score came to 0.0326. Further, the z-score in [2] is -0.849 (inactive); in [3] it was -0.202 (inactive); in experiment [4], 0.108 (inactive); in experiment [5] it was 0.833 (inactive); in [11], -0.37 (inactive); in [13], -0.881 (inactive). Also, the z-score in experiment [14] was 0.136 (inactive); in [15] it was -0.257 (inactive); in [16], -0.169 (inactive); in experiment [17] it was 0.0031; in experiment [18], 1.1 (inactive); in experiment [19] it was -1.51 (inactive). The z-score in experiment [20] is -1.74.
On to `COc1ccc(OC[C@@H]2CC3[C@@H](c4ccc(Br)cc4)[C@H](C)CC[C@H]3C(=O)O2)cc1` (stereo not given in full), for which the composite z-score in experiment [1] is -0.223; in [6], 0.0139; in experiment [7] it was -0.202; with Torsin-1A (Homo sapiens) [8], 0.327; in the experiment with Torsin-1A (Homo sapiens) [9] it was 0.832; in [10], 0.391. The same compound came in with a composite z-score in experiment [12] of -0.106. The z-score in experiment [2] is -0.513 (inactive); in experiment [3], -0.12 (inactive); in [4] it was 1.9 (inactive); in experiment [5], -0.462 (inactive); in experiment [11], -0.594 (inactive); in experiment [13], 4.49 (inactive). Also, the z-score in experiment [14] is 1.7 (inactive); in experiment [15], 0.85 (inactive); in experiment [16], 0.759 (inactive); in [17] it was 0.338; in [18], -0.803 (inactive); in [19], -0.178 (inactive). Besides, the z-score in [20] is -0.351.
For `CCN1C(=O)[C@H]2[C@H]3[C@H](O)[C@H](O)CC(=NOC(C)CN4CCCc5nc(C)c(C)cc54)[C@@H]3CC[C@H]2C1=O` (stereo not given in full), the composite z-score is 0.223 in experiment [1]; -0.0317 in experiment [6]; 0.134 in experiment [7]; 0.46 with Torsin-1A (Homo sapiens) [8]; 0.456 with Torsin-1A (Homo sapiens) [9]; 0.906 in experiment [10]. In [12], this compound registered a composite z-score of 0.603. Besides, the z-score in [2] was 0.433 (inactive); in experiment [3], 1.17 (inactive); in experiment [4] it was -0.882 (inactive); in experiment [5] it was -0.271 (inactive); in [11] it was 0.223 (inactive); in experiment [13], 1.25 (inactive). In addition, the z-score in experiment [14] is 0.59 (inactive); in [15] it was -0.121 (inactive); in [16], 0.588 (inactive); in experiment [17], -0.461; in experiment [18], -1 (inactive); in [19] it was -0.772 (inactive). This compound also yielded a z-score in experiment [20] of -0.298.
For `O=C(NN=C1C[C@@H](O)[C@@H](O)[C@@H]2[C@@H]3C(=O)N(Cc4ccc5c(c4)OCO5)C(=O)[C@@H]3CC[C@@H]12)OCc1ccccc1`, the composite z-score in [1] is -0.0565; in experiment [6], 0.485; in experiment [7] it was -0.183; with Torsin-1A (Homo sapiens) [8], 0.234; in the experiment with Torsin-1A (Homo sapiens) [9], -0.0136; in [10] it was -0.806. Also, the composite z-score in experiment [12] amounted to 0.184. Also, the z-score is -3.46 (inactive) in experiment [2]; 0.156 (inactive) in [3]; 1.06 (inactive) in experiment [4]; 0.0698 (inactive) in experiment [5]; -0.989 (inactive) in [11]; 6.62 (inactive) in [13]. The z-score in experiment [14] is -0.207 (inactive); in experiment [15], 0.465 (inactive); in experiment [16] it was -1.85 (inactive); in [17] it was -0.0564; in experiment [18], -1.78 (inactive); in experiment [19], -1.08 (inactive). The z-score in [20] is -1.39.
